The values that follow come from ChEMBL document CHEMBL1961873, “Compounds: GSK PKIS; Assays: Nanosyn kinase panel” (2012).

Molecules are shown by their SMILES.

The target of assay [1] is T1, 3-phosphoinositide-dependent protein kinase 1 (Homo sapiens) (UniProt O15530).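 Further: values are mean inhibition of PDK1.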
T1 sequence (whole entry): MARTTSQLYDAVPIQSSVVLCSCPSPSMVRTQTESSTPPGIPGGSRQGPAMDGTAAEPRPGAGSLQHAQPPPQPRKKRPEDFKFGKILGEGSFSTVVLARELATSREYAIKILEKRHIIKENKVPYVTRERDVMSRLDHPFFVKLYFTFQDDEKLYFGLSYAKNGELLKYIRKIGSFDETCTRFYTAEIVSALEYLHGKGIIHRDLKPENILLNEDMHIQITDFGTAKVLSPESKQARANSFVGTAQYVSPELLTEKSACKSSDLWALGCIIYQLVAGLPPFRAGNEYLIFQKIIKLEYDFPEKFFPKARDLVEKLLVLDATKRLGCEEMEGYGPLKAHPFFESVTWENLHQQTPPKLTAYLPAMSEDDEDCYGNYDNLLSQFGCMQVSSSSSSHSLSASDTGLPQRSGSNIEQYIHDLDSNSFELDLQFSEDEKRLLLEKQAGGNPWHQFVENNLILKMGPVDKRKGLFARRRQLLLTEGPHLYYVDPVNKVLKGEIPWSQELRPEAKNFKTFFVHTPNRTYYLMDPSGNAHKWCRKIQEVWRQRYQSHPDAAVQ
The note with it: at 0.1 µM.

Assay [2] deals with cAMP-dependent protein kinase catalytic subunit alpha (Homo sapiens) (UniProt P17612). The settings on record: at 0.1 µM.
Assay [3] has the same target. The note with it: at 1 µM.
In assay [4] the target is Protein kinase C alpha type (Homo sapiens) (UniProt P17252). The settings on record: at 0.1 µM.
The target is the same in assay [5]. The note with it: at 1 µM.
In assay [6] the target is Protein kinase C beta type (Homo sapiens) (UniProt P05771). The settings on record: at 0.1 µM.
Assay [7] has the same target. The note with it: at 1 µM.
For assay [8], the target named is Protein kinase C eta type (Homo sapiens) (UniProt P24723). The note with it: at 0.1 µM.
Assay [9] has the same target. The note with it: at 1 µM.
Assay [10] has as its target Protein kinase C gamma type (Homo sapiens) (UniProt P05129). The note with it: at 0.1 µM.
For assay [11] the target is unchanged. The note with it: at 1 µM.
Assay [12] deals with T2, Protein kinase C iota type (Homo sapiens) (UniProt P41743).
T2 sequence (whole entry): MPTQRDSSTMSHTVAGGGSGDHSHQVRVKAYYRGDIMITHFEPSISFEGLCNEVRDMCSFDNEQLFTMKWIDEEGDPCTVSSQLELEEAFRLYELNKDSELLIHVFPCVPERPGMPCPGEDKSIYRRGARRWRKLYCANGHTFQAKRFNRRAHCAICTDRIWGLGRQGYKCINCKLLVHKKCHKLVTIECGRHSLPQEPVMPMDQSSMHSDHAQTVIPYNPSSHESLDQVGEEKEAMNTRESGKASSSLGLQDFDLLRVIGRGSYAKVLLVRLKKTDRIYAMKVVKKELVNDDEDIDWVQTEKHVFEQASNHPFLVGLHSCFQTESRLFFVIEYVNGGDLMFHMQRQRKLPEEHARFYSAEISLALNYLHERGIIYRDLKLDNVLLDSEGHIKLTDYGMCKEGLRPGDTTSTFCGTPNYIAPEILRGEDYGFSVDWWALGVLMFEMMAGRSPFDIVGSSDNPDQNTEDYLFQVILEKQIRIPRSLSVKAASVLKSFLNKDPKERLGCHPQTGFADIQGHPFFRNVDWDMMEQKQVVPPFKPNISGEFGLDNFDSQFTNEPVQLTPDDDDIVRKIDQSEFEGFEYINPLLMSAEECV
The note with it: at 0.1 µM.

In assay [13] the target is T2, Protein kinase C iota type (Homo sapiens). The settings on record: at 1 µM.
In assay [14] the target is Protein kinase C theta type (Homo sapiens) (UniProt Q04759). The note with it: at 0.1 µM.
Assay [15] has the same target. The settings on record: at 1 µM.
Assay [16] addresses Protein kinase C beta type (Homo sapiens) (UniProt P05771). The settings on record: at 0.1 µM. The source holds these as a separate data set.
The target is the same in assay [17]. The settings on record: at 1 µM. The source holds these as a separate data set.
The target in assay [18] is T3, Serine/threonine-protein kinase D1 (Homo sapiens) (UniProt Q15139).
T3 sequence (whole entry): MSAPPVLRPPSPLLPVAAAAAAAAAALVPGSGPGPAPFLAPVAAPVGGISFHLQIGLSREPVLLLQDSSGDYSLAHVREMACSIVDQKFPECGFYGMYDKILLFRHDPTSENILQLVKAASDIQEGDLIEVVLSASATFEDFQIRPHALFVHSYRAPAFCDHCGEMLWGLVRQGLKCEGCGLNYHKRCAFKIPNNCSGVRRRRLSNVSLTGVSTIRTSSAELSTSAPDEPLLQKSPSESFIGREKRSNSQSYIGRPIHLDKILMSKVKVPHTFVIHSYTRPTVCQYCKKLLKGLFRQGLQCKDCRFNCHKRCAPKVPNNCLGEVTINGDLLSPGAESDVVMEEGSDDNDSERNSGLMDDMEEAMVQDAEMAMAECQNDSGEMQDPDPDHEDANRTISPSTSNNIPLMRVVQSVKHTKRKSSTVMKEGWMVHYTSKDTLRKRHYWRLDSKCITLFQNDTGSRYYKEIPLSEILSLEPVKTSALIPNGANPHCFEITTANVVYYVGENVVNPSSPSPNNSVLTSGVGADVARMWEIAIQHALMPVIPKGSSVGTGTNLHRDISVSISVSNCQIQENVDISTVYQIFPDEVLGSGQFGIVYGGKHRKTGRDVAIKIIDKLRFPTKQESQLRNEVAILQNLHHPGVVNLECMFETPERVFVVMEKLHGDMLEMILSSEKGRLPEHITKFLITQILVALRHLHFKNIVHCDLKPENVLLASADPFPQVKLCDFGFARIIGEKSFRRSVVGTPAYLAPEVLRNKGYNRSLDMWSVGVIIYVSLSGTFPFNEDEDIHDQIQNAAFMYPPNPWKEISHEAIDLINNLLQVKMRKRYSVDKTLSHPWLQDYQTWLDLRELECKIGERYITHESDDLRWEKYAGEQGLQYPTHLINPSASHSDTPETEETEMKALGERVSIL
The settings on record: at 0.1 µM.

Assay [19] has as its target T3, Serine/threonine-protein kinase D1 (Homo sapiens). The note with it: at 1 µM.
Assay [20] deals with T4, Serine/threonine-protein kinase D2 (Homo sapiens) (UniProt Q9BZL6).
T4 sequence (whole entry): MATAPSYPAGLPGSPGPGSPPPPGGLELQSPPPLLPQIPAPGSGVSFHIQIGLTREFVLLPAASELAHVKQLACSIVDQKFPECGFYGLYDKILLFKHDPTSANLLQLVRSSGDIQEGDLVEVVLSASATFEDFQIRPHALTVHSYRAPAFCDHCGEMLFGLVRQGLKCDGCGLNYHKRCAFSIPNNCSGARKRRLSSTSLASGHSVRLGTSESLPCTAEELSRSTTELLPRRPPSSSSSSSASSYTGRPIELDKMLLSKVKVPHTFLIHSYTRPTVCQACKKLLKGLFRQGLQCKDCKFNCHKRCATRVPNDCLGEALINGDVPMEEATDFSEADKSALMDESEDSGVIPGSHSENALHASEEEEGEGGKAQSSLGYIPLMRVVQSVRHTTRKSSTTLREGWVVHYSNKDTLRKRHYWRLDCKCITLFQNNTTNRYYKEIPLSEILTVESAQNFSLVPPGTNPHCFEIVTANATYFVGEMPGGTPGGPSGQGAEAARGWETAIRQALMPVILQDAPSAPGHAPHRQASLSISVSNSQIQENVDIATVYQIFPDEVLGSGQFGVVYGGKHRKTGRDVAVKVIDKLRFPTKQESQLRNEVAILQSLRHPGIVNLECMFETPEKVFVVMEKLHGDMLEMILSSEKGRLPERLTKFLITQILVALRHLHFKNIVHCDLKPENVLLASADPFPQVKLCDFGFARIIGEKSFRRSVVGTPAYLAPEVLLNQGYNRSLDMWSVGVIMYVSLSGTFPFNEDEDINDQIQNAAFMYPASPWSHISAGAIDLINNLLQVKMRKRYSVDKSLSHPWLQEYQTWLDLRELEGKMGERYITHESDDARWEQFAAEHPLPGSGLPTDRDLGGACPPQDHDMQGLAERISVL
The note with it: at 0.1 µM.

Chain of Protein kinase C eta type (Homo sapiens) (P24723 whole entry): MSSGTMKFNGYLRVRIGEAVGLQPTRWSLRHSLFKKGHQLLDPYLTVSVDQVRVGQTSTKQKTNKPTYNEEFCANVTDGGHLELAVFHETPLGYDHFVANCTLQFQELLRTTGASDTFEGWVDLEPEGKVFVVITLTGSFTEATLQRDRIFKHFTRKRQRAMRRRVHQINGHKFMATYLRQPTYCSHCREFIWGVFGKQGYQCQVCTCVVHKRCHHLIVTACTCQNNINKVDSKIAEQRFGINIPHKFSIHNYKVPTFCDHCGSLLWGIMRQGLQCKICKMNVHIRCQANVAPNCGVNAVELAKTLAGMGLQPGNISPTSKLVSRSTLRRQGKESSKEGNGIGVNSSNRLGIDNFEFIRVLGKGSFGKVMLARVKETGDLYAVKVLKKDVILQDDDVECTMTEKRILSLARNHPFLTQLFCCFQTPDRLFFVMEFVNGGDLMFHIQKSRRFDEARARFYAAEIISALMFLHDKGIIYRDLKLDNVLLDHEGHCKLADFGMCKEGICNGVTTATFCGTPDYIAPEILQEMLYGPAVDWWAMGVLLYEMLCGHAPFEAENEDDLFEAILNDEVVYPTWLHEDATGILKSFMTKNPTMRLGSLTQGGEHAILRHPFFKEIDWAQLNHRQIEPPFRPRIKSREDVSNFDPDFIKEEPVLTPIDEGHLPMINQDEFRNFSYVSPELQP
Chain of Protein kinase C beta type (Homo sapiens) (P05771 2-671 limits assumed): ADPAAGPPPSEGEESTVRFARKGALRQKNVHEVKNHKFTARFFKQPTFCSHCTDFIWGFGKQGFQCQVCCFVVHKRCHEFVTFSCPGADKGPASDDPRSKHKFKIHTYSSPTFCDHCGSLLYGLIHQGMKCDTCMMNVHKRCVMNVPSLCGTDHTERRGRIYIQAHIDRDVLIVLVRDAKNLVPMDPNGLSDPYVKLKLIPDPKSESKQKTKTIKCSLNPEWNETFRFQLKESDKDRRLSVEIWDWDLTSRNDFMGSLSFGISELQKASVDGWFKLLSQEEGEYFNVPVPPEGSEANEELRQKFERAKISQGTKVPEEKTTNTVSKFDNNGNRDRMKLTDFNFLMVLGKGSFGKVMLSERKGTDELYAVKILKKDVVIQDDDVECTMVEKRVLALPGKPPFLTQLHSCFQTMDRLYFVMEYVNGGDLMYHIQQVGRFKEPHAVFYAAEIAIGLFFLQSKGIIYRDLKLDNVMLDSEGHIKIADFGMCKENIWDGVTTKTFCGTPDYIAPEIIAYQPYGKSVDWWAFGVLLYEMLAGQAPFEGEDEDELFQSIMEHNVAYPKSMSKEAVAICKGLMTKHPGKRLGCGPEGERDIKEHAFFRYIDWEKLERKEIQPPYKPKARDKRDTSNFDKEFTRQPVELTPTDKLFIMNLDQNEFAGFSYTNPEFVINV
Chain of Protein kinase C theta type (Homo sapiens) (Q04759 whole entry, looked up): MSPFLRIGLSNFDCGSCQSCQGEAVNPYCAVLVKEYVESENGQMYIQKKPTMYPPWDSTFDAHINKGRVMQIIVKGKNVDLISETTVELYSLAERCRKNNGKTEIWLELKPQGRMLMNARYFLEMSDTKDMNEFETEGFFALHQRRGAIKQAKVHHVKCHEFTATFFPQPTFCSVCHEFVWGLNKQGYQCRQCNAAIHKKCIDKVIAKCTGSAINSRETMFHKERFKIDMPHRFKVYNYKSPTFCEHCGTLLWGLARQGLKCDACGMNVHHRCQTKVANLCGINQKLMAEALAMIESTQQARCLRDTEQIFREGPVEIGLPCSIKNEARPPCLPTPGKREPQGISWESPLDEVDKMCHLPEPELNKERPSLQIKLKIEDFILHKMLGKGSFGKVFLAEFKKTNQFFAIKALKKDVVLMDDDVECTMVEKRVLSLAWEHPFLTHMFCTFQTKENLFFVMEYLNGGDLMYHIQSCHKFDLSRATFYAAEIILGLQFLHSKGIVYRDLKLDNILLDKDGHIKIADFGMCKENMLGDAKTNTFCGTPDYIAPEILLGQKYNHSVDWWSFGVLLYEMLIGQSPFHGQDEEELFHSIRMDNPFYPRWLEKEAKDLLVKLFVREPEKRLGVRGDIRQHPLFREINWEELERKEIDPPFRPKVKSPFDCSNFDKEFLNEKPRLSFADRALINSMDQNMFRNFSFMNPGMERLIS

`CS(=O)(=O)CCNCc1ccc(-c2ccc3ncnc(Nc4ccc(OCc5cccc(F)c5)c(C(F)(F)F)c4)c3c2)o1`: the inhibition was determined as 2.02% in assay [1]; 1.79% in assay [2]; 2.53% in [3]; 1.25% in assay [4]; 1.29% in assay [5]; 0.59% in assay [6]. Besides, the inhibition in assay [7] stood at 1.62%; in assay [8], 4.51%; in assay [9], 4.84%; in assay [10], 1.87%; in assay [11], 4.01%; in assay [12], 2.77%. Further, the inhibition in [13] is 0.63%; in [14], 2.4%; in assay [15], 2.71%; in assay [16], 1.67%; in assay [17], 2.44%; in assay [18] it was 4.99%. Further, the inhibition in assay [19] worked out at 3.72%; in assay [20] it was 4.63%.

With `NS(=O)(=O)c1cccc(-c2ccc3c(NC(=O)C4CC4)n[nH]c3c2)c1`, the inhibition in assay [1] is -1.98%; in [2], -0.94%; in assay [3], 0.85%; in assay [4], -0.24%; in assay [5], 0.92%; in assay [6], -0.11%. The inhibition in [7] is 2.66%; in [8] it was -2.13%; in assay [9], -2.3%; in assay [10], -1.53%; in assay [11], 3.74%; in assay [12] it was 0.3%. The inhibition in assay [13] was 0.53%; in assay [14], 0.17%; in [15], 0.88%; in [16], -0.62%; in assay [17] it was 2.57%; in [18], -0.83%. The figures for the inhibition in assay [19] and in assay [20] were 0.65% and -0.79%, respectively.

With `CC(C)=Cc1cccc2c1/C(=N/Nc1ccc(S(N)(=O)=O)cc1)C(=O)N2`, the inhibition in [1] was found to be 10.4%; in assay [2], 0.47%; in [3], 3.74%; in assay [4], 0.96%; in [5], 1.29%; in [6], 0.26%. Also, the inhibition worked out at 1.55% in [7]; 0.51% in assay [8]; 2.14% in assay [9]; 1.44% in [10]; 1.25% in assay [11]; 0.62% in assay [12]. Besides, the inhibition was determined as 0.09% in assay [13]; 1.24% in assay [14]; 6.89% in assay [15]; 0.32% in assay [16]; 1.68% in assay [17]; 2.84% in assay [18]. Moreover, the inhibition in assay [19] was 13.5%; in assay [20], -0.05%.

Take `Cc1ccc(NC(=O)c2ccnc(N3CCCC3)c2)cc1-c1ccc(C(=O)NCC2CC2)cc1`: the inhibition in assay [1] is 2.23%; in [2], -2.06%; in assay [3], -0.65%; in assay [4], -2.31%; in assay [5] it was -0.77%; in assay [6], 0.1%. In addition, the inhibition is -1.68% in [7]; 5.39% in assay [8]; 2.22% in assay [9]; 1.09% in assay [10]; 2.77% in assay [11]; 2.01% in assay [12]. Further, the inhibition in assay [13] came to 3.68%; in assay [14] it was 1.28%; in assay [15], 3.17%; in assay [16], 1.24%; in assay [17], 2.94%; in assay [18], 3.07%. Also, the inhibition in [19] turned out to be 9.98%; in assay [20], 2.95%.

Turning to `O=C1NC(=O)C(c2cccc(Cl)c2)=C1Nc1ccc(O)c(Cl)c1`, the inhibition in assay [1] was 0.43%; in assay [2], 1.25%; in assay [3], 1.73%; in assay [4], 3.2%; in assay [5] it was 6.33%; in assay [6], 0.44%. Also, the inhibition was 4.94% in [7]; 1.88% in [8]; 2.97% in [9]; -4.59% in assay [10]; 0.01% in [11]; -1.41% in assay [12]. The inhibition in assay [13] is 0.5%; in assay [14], 0%; in assay [15], 4.79%; in assay [16] it was 0.56%; in assay [17], 8.45%; in assay [18], 0.15%. Further, the inhibition in assay [19] was determined as 1.38%; in assay [20], 0.62%.

The inhibition is the drop in the measured response relative to a control, in per cent.
